Active and inactive are the calls of the source. Rule for the calls: active = hit-call score of the fitted dose curve at least 0.9, where 1 is the maximum; inactive = score below 0.9.

Holding throughout (conditions): mRNA level, 48 h; actives raise or lower the signal
Read-out in experiment [1]: Bcl-2 (BID) gene, BID (gene 637)
Put plainly: LTEA_HepaRG_BID: Life Technologies and Expression Analysis (LTEA) Assay for Bcl-2 (BID) gene using HepaRG (AID 2283476). In outline: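 Duplicate 48 h treatments of HepaRG cells in serum-free induction medium spanned 100 uM downward in half-log steps, 0.5% DMSO. Transcript change quantified by qRT-PCR against three housekeeping genes, fitted up or down versus DMSO.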

Read-out in another experiment: Caspase-3 (Homo sapiens) (UniProt P42574)
Kind of experiment: LTEA_HepaRG_CASP3: Life Technologies and Expression Analysis (LTEA) Assay for cysteine-aspartic acid protease (CASP3) using HepaRG (AID 2283477). In outline:
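Expression of CASP3 was quantified by TaqMan qRT-PCR against three housekeeping genes (ACTB, GAPDH, POLR2A), bidirectionally versus 0.5% DMSO. HepaRG cultures received compounds in duplicate, top 100 uM with half-log steps, for 48 h in serum-free induction medium.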

Read-out in experiment [2]: Cytochrome P450 (CYP24A1), CYP24A1 (gene 1591)
Put plainly: LTEA_HepaRG_CYP24A1: Life Technologies and Expression Analysis (LTEA) Assay for Cytochrome P450 (CYP24A1) using HepaRG (AID 2283478). The gist of the method:
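mRNA of CYP24A1 quantified by TaqMan qRT-PCR (ACTB/GAPDH/POLR2A normalization) after 48 h chemical exposure of HepaRG cells, top concentration 100 uM, half-log steps, 0.5% DMSO vehicle, duplicates. Curves fitted bidirectionally against DMSO baseline.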

Read-out in experiment [3]: Cytochrome P450 (CYP1A2), CYP1A2 (gene 1544)
Put plainly: LTEA_HepaRG_CYP1A2: Life Technologies and Expression Analysis (LTEA) Assay for Cytochrome P450 (CYP1A2) using HepaRG (AID 2283479). The gist of the method:
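CYP1A2 transcript measured by TaqMan qRT-PCR against three housekeeping genes after 48-hour chemical exposure of HepaRG cells. Eight-point half-log series topping at 100 uM in 0.5% DMSO, duplicates; gain or loss fitted relative to vehicle.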

Read-out in experiment [4]: cysteine-aspartic acid protease (CASP8), CASP8 (gene 841)
Kind of experiment: LTEA_HepaRG_CASP8: Life Technologies and Expression Analysis (LTEA) Assay for cysteine-aspartic acid protease (CASP8) using HepaRG (AID 2283480). The gist of the method:
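CASP8 transcript measured by TaqMan qRT-PCR with ACTB/GAPDH/POLR2A normalization, after 48 h chemical exposure of HepaRG cells in serum-free induction medium. Eight concentrations, top 100 uM, half-log steps, 0.5% DMSO vehicle; fits in both directions versus DMSO.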

Read-out in experiment [5]: Cytochrome P450 (CYP2B6), CYP2B6 (gene 1555)
Put plainly: LTEA_HepaRG_CYP2B6: Life Technologies and Expression Analysis (LTEA) Assay for Cytochrome P450 (CYP2B6) using HepaRG (AID 2283481). In outline: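 CYP2B6 transcript level quantified by qRT-PCR against three housekeeping genes, fitted bidirectionally relative to DMSO. HepaRG cultures received chemicals for 48 h, 8-point half-log series from 100 uM in 0.5% DMSO, duplicate wells, serum-free induction medium.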

Read-out in experiment [6]: Cytochrome P450 2C19 (Homo sapiens) (UniProt P33261)
Put plainly: LTEA_HepaRG_CYP2C19: Life Technologies and Expression Analysis (LTEA) Assay for CYP2C19 using HepaRG (AID 2283482). The gist of the method:
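CYP2C19 transcript levels by qRT-PCR, normalized to three housekeeping genes, in HepaRG cells after 48 h chemical exposure. Eight-point half-log series topping at 100 uM, 0.5% DMSO vehicle. Increases and decreases both fitted against DMSO.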

Read-out in a further experiment: CYP2C8 (gene 1558)
Put plainly: LTEA_HepaRG_CYP2C8: Life Technologies and Expression Analysis (LTEA) Assay for CYP2C8 using HepaRG (AID 2283483). In outline:
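CYP2C8 expression measured by TaqMan qRT-PCR and normalized to three housekeeping genes. HepaRG cultures were treated for 48 h with an eight-point half-log series topping at 100 uM, vehicle 0.5% DMSO, duplicates; fitted both directions against DMSO.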

Read-out in a further experiment: CYP2C9 (gene 1559)
Kind of experiment: LTEA_HepaRG_CYP2C9: Life Technologies and Expression Analysis (LTEA) Assay for CYP2C9 using HepaRG (AID 2283484). The gist of the method:
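CYP2C9 transcript level, quantified by TaqMan qRT-PCR against three housekeeping genes, was fitted bidirectionally relative to 0.5% DMSO. HepaRG cultures were treated 48 h, in duplicate, at eight half-log concentrations topping at 100 uM.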

Read-out in another experiment: CYP2E1 (gene 1571)
Put plainly: LTEA_HepaRG_CYP2E1: Life Technologies and Expression Analysis (LTEA) Assay for CYP2E1 using HepaRG (AID 2283485). In outline: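 CYP2E1 transcript measured by Fluidigm qRT-PCR against three housekeeping genes in human HepaRG cells treated 48 h (top 100 uM, half-log steps, 0.5% DMSO vehicle). Gain or loss fitted relative to DMSO baseline.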

Read-out in a further experiment: CYP4A11 (gene 1579)
Put plainly: LTEA_HepaRG_CYP4A11: Life Technologies and Expression Analysis (LTEA) Assay for CYP4A11 using HepaRG (AID 2283486). In outline: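 Readout is CYP4A11 transcript level by qRT-PCR, normalized to three housekeeping genes and fitted bidirectionally against 0.5% DMSO. Human HepaRG cells were treated 48 h, in duplicate, with an 8-point half-log series topping at 100 uM.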

Read-out in experiment [7]: Cytochrome P450 3A4 (Homo sapiens) (UniProt P08684)
Put plainly: LTEA_HepaRG_CYP3A4: Life Technologies and Expression Analysis (LTEA) Assay for CYP3A4 using HepaRG (AID 2283487). In outline: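 HepaRG, 48 h exposure, 8-pt CRC from 100 uM (half-log), 0.5% DMSO, duplicates; serum-free induction medium. Readout: CYP3A4 mRNA, qRT-PCR, ACTB/GAPDH/POLR2A normalization. Bidirectional fit vs DMSO.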

Read-out in experiment [8]: Pro-epidermal growth factor (Homo sapiens) (UniProt P01133)
Kind of experiment: LTEA_HepaRG_EGF: Life Technologies and Expression Analysis (LTEA) Assay for Epidermal growth factor (EGF) using HepaRG (AID 2283489). In outline: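 EGF transcript measured by Fluidigm TaqMan qRT-PCR with three housekeeping genes for normalization, 48 h after dosing HepaRG cultures in duplicate (top 100 uM, half-log steps, 0.5% DMSO vehicle). Gain or loss relative to DMSO fitted.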

Read-out in experiment [9]: Early growth response protein 1 (EGR1) transcription factor, EGR1 (gene 1958)
Put plainly: LTEA_HepaRG_EGR1: Life Technologies and Expression Analysis (LTEA) Assay for Early growth response protein 1 (EGR1) transcription factor using HepaRG (AID 2283490). The gist of the method: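 EGR1 transcript levels quantified by qRT-PCR (Fluidigm arrays) against three housekeeping genes after 48 h chemical exposure of HepaRG cells. Eight-point half-log series topping at 100 uM, 0.5% DMSO vehicle, analyzed for gain or loss.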

Read-out in experiment [10]: Ezrin (EZR), EZR (gene 7430)
Put plainly: LTEA_HepaRG_EZR: Life Technologies and Expression Analysis (LTEA) Assay for Ezrin (EZR) using HepaRG (AID 2283491). In outline: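 Read-out is EZR transcript level by qRT-PCR, normalized to three housekeeping genes and fitted bidirectionally against the DMSO control. Human HepaRG cells received test chemicals for 48 h at eight half-log concentrations up to 100 uM in 0.5% DMSO.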

Read-out in experiment [11]: Cytochrome P450 3A7 (Homo sapiens) (UniProt P24462)
Kind of experiment: LTEA_HepaRG_CYP3A7: Life Technologies and Expression Analysis (LTEA) Assay for CYP3A7 using HepaRG (AID 2283492). In outline:
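CYP3A7 transcript measured by qRT-PCR (ACTB, GAPDH, POLR2A normalization) after 48 h chemical exposure of HepaRG cells in duplicate. Eight half-log concentrations, maximum 100 uM, 0.5% DMSO vehicle; bidirectional curve fitting against DMSO baseline.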

Read-out in experiment [12]: Fatty Acid-Binding Protein 1 (FABP1), FABP1 (gene 2168)
Put plainly: LTEA_HepaRG_FABP1: Life Technologies and Expression Analysis (LTEA) Assay for Fatty Acid-Binding Protein 1 (FABP1) using HepaRG (AID 2283494). In outline:
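FABP1 expression by TaqMan qRT-PCR, normalised to three housekeeping genes, in HepaRG cells after 48 h chemical treatment. Eight-point half-log series topping at 100 uM in 0.5% DMSO, duplicates; gain or loss fitted relative to vehicle.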

Read-out in experiment [13]: Cytochrome P450 4A22 (Homo sapiens) (UniProt Q5TCH4)
Put plainly: LTEA_HepaRG_CYP4A22: Life Technologies and Expression Analysis (LTEA) Assay for Cytochrome P450 4A22 (CYP4A22) using HepaRG (AID 2283495). The gist of the method: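 Gene expression measured by qRT-PCR against three housekeeping genes (ACTB, GAPDH, POLR2A), with gain or loss fitted relative to 0.5% DMSO vehicle. HepaRG cultures received 48 h chemical treatment, top concentration 100 uM, half-log steps, duplicate wells.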

Read-out in a further experiment: CYP3A5 (gene 1577)
Put plainly: LTEA_HepaRG_CYP3A5: Life Technologies and Expression Analysis (LTEA) Assay for CYP3A5 using HepaRG (AID 2283493). The gist of the method: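 mRNA levels were quantified by qRT-PCR on Fluidigm arrays and normalized to three housekeeping genes. Differentiated HepaRG cells received 48 h exposure (top 100 uM, half-log steps, 0.5% DMSO vehicle, duplicate); bidirectional fitting versus DMSO.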

Caspase-3 (Homo sapiens), sequence (P42574 whole entry, looked up): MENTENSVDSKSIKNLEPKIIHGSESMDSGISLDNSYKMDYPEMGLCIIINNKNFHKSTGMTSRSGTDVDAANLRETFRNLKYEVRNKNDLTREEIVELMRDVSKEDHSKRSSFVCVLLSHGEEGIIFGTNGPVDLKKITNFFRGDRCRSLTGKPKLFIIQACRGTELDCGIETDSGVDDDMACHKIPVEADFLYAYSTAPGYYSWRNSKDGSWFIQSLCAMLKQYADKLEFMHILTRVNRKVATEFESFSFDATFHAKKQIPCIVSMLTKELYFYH
Cytochrome P450 3A4 (Homo sapiens), sequence (P08684 whole entry, looked up): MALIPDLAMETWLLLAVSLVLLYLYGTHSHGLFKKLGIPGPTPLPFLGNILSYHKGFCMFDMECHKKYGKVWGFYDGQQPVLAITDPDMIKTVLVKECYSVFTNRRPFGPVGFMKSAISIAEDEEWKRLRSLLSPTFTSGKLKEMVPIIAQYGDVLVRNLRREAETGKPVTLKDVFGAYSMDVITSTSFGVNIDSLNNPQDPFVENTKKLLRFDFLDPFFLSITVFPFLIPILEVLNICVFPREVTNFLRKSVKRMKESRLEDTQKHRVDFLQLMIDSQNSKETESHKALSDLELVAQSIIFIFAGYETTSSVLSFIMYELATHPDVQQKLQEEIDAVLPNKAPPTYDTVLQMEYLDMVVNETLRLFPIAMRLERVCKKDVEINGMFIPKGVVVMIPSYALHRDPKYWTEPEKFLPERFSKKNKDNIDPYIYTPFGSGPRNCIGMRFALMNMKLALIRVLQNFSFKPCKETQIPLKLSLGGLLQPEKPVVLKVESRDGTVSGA
Cytochrome P450 3A7 (Homo sapiens), sequence (P24462 whole entry, looked up): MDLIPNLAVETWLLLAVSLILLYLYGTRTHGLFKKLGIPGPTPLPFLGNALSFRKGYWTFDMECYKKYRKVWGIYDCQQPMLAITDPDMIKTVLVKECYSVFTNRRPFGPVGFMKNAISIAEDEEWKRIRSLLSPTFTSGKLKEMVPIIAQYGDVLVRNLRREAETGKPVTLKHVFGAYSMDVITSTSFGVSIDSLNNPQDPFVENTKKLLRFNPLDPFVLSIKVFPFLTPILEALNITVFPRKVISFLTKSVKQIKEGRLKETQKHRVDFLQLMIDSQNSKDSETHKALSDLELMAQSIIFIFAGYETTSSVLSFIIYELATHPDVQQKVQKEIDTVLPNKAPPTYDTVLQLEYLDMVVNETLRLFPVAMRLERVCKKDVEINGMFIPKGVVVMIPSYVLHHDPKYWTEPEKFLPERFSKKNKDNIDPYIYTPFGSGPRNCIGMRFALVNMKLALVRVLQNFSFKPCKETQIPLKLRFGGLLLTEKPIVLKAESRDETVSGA
Cytochrome P450 2C19 (Homo sapiens), sequence (P33261 whole entry, looked up): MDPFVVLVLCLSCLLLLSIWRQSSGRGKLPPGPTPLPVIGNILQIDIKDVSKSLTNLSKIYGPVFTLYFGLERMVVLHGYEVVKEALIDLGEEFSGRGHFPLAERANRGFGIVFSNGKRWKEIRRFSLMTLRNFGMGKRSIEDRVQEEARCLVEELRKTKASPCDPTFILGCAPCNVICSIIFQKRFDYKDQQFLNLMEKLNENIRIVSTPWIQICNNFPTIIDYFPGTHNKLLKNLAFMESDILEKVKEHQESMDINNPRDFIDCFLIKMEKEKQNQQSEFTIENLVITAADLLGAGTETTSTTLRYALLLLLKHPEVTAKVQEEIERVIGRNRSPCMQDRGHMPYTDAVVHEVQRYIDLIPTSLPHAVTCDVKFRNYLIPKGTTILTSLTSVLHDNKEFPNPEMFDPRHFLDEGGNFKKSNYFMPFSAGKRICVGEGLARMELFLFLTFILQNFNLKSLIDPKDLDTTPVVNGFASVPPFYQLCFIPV

`CN(C)c1ccc(N=NS(=O)(=O)O)cc1`: the call (in experiment [1]; with Caspase-3 (Homo sapiens); in experiment [2]; in [4]; in experiment [5]; in experiment [6]) was inactive. For the same molecule, the call (with CYP2C9 (gene 1559); in the experiment with CYP4A11 (gene 1579); in [7]; in experiment [8]; in experiment [9]; in experiment [10]) was inactive. In addition, in experiment [11], the call was inactive. The AC50 is 13.8 µM (active) in experiment [3]; 2.62 µM (active) in the experiment with CYP2C8 (gene 1558); 22 µM (active) with CYP2E1 (gene 1571); 50 µM (active) in experiment [12]; 9.92 µM (active) in [13].
For the molecule `CC(C)=CCC/C(C)=C/CO`, the molecule was classed as inactive (in [1]; with Caspase-3 (Homo sapiens); in experiment [4]; in experiment [8]; in experiment [9]; in experiment [10]). The outcome in experiment [12] was inactive.
With `CC(C)=CCCC(C)=CC=O`, the molecule was classed as inactive (in [1]; with Caspase-3 (Homo sapiens); in experiment [2]; in experiment [3]; in [4]; in experiment [6]). Besides, the molecule was called inactive (with CYP2C8 (gene 1558); with CYP2C9 (gene 1559); in the experiment with CYP2E1 (gene 1571); with CYP4A11 (gene 1579); in [7]; in [8]). Moreover, the molecule was called inactive (in experiment [9]; in experiment [10]; in [11]; with CYP3A5 (gene 1577); in [12]; in experiment [13]). In experiment [5], the AC50 was 50 µM (active).
For the molecule `CNCc1ccc(NC(=O)c2c[nH]c3c2C(=O)CCC3)cc1`, the outcome (in [1]; in the experiment with Caspase-3 (Homo sapiens); in experiment [2]; in [4]; in experiment [5]; in [6]) was inactive. For the same molecule, the molecule was called inactive (in the experiment with CYP2C8 (gene 1558); with CYP2C9 (gene 1559); with CYP2E1 (gene 1571); with CYP4A11 (gene 1579); in experiment [7]; in experiment [8]). Besides, the molecule was called inactive (in experiment [9]; in [10]; in [11]; in the experiment with CYP3A5 (gene 1577); in experiment [12]; in experiment [13]). For the same molecule, the AC50 in [3] is 73.2 µM (active).
`O=c1[nH]c2ccc(S(=O)CCN3CCC(Cc4ccc(F)cc4)CC3)cc2o1` (stereo not drawn): the call (in experiment [1]; with Caspase-3 (Homo sapiens); in [2]; in experiment [3]; in [4]; in experiment [10]) was inactive. Also, the molecule was called inactive in the experiment with CYP3A5 (gene 1577). The half-maximal activity concentration (AC50) is 82.3 µM (active) in experiment [5]; 78.5 µM (active) with CYP2C8 (gene 1558); 71.1 µM (active) in the experiment with CYP2C9 (gene 1559); 50 µM (active) in the experiment with CYP2E1 (gene 1571); 82.6 µM (active) in the experiment with CYP4A11 (gene 1579); 12.5 µM (active) in [7]. Moreover, the half-maximal activity concentration (AC50) is 30.7 µM (active) in [8]; 50 µM (active) in [9]; 90.1 µM (active) in experiment [11]; 80.3 µM (active) in [12]; 80 µM (active) in experiment [13].
Take `CCC(C)(C)C(=O)O[C@H]1C[C@@H](C)C=C2C=C[C@H](C)[C@H](CC[C@@H]3C[C@@H](O)CC(=O)O3)[C@H]21`: the molecule was classed as inactive (in [1]; with Caspase-3 (Homo sapiens); in experiment [4]; in [8]; in experiment [9]; in experiment [10]). Also, the AC50 in [12] was 5.7 µM (active).

As usually defined, the AC50 is the concentration giving half of the maximal activity seen.

For the origin of these results see PubChem BioAssay (EPA / NIEHS).
